Compounds with a hit are over-represented: about 1.6% of the library has one in this group of screens.
KCNQ2 inh = KCNQ2 (rat) channel inhibition; O88943; CHO-K1 KCNQ2, FluxOR thallium flux, 20 min; hits give low values; B-score at 10 µM; 310,000 compounds, 1.1% hits;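 active = fluorescence ratio B-score at most minus 3 library SDs, with starting brightness B-score within 2 library SDs, cut at about -5.5 in these data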
KCNQ2 enhance = enhances the rat KCNQ2 potassium channel. CHO-K1 KCNQ2, FluxOR thallium flux fluorescence; hits give high values. 310,000 compounds, 0.54% hits. B-score at 10 µM;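 active = fluorescence ratio B-score at least 3 SD of library B-scores, with initial fluorescence B-score within 3 of them, cut at about 5.3 in these data; same plate scores as AID 2156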;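 also: B-score of peak minus minimum over baseline fluorescence ratio after K+ and Tl+ stimulus; positive B-score means potentiation of KCNQ2 with more thallium influx and brighter signal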
KCNQ2 block conf = confirmation of rat KCNQ2 potassium channel inhibitors; shares compounds with KCNQ2 inh; KCNQ2-expressing cells, thallium flux, inhibition; hits give low values; activity change, negative = inhibition, % at 10 µM; 1,000 compounds, 57% hits; AID 493025;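 also: 0% = vehicle wells and values are ratio percent relative to vehicle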
KCNQ1 spec = human KCNQ1 activity in KCNQ2 inhibitor specificity screen | shares compounds with KCNQ2 inh | KCNQ1-expressing cells, FluxOR thallium flux fluorescence; hits give low values | activity change, negative = inhibition, % at 10 µM | 1,000 compounds, 15% hits | AID 493026;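 active = activity change at least 3 SD of negative controls below their mean in both duplicate wells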;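 also: CHO cells stably transfected with KCNQ1 and depolarized by potassium stimulus; peak minus minimum fluorescence over baseline after thallium addition; 0% = vehicle negative control and -100% = blank without thallium stimulus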
CHO Tl ctr = counter-screen for KCNQ2 inhibitors: effect in parental CHO cells; shares compounds with KCNQ2 inh; thallium flux counter-screen; hits give low values; activity change, % at 10 µM; 1,000 compounds, 14% hits;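 also: 0% = vehicle negative controls with stimulus buffer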
KCNQ2 inh confirm = rat KCNQ2 inhibition confirmed by electrophysiology. shares compounds with KCNQ2 inh. KCNQ2-expressing cells, automated patch clamp current. calls only at 10 µM. 550 compounds, 49% hits
The depositor's hits bear a star. Unless noted, no rule for the calls is given here.

Screening CCc1c(C)sc2nc3c(C(=O)N4CCOCC4)cc(C(=O)c4cc(F)ccc4O)cn3c(=O)c12 returned KCNQ2 inh -8.48*, KCNQ2 enhance -8.48, KCNQ2 block conf -24.5%*, KCNQ1 spec inactive, CHO Tl ctr inactive and KCNQ2 inh confirm active.
For CCCc1nc2ccccc2c(C(=O)OCC(=O)NCc2ccc3c(c2)OCO3)c1CC the results were KCNQ2 inh inactive.
`CC(CC12CC3CC(CC(C3)C1)C2)NCc1ccccc1O` (configuration not stated) gave KCNQ2 inh inactive.
For C[C@H](NC(=O)[C@H](Cc1ccccc1)NC(=O)c1cc2cc(Cl)ccc2n1C)C(=O)O the results were KCNQ2 inh inactive.
`COc1ccc(C2C3C(C)=NN=C3CC(C)(O)C2C(C)=O)cc1` (configuration not stated) gave KCNQ2 inh inactive and KCNQ2 enhance 0.05.
Screening COc1ccc(NC(=O)c2ccccc2NC(=O)c2ccccc2)cc1 returned KCNQ2 inh inactive and KCNQ2 enhance 0.15.
For Cc1cccc(OCc2nnc(SCC(=O)N3c4ccccc4CCc4ccccc43)o2)c1 the results were KCNQ2 inh -7.3*, KCNQ2 enhance -7.3, KCNQ2 block conf inactive, KCNQ1 spec inactive and CHO Tl ctr inactive.
`COc1ccc(N(C)C(=O)c2cc3c(Cl)nc4ccccc4c3s2)cc1` gave KCNQ2 inh -9.52*, KCNQ2 enhance -9.52, KCNQ2 block conf -39.0%*, KCNQ1 spec -40.0%*, CHO Tl ctr -37.0%* and KCNQ2 inh confirm active.
Screening O=C(CN1C(=O)NC2(CCCCCCC2)C1=O)NC1CCCc2ccccc21 (configuration not stated) returned KCNQ2 inh -7.55*, KCNQ2 enhance -7.55, KCNQ2 block conf -19.0%*, KCNQ1 spec inactive, CHO Tl ctr inactive and KCNQ2 inh confirm active.
`Cc1cccc(NC(=O)NCCCCc2ccccc2)c1` gave KCNQ2 inh inactive.
Screening COC(C[C@@H](O)[C@@H](C)[C@@H](O)COCc1ccccc1)OC returned KCNQ2 inh inactive and KCNQ2 enhance 0.75.
`Nc1ccc(S(=O)(=O)N2CCOCCOCCOCCOCCOCC2)cc1` gave KCNQ2 inh inactive.
C/C(=C\C(=O)c1ccc(Br)cc1)NCc1ccc2c(c1)OCO2 was read as KCNQ2 inh -6.87*, KCNQ2 enhance -6.87, KCNQ2 block conf -17.0%*, KCNQ1 spec inactive, CHO Tl ctr inactive and KCNQ2 inh confirm inactive.
COc1ccc(/C=C/C(=O)Nc2ccccc2C(=O)N2CCCC2)cc1 was read as KCNQ2 inh inactive.
Screening COc1cccc(-c2nc(-c3ccc4c(c3)-c3ccccc3S4(=O)=O)c(-c3ccccc3)[nH]2)c1OC returned KCNQ2 inh -8.88*, KCNQ2 enhance -8.88, KCNQ2 block conf -26.0%*, KCNQ1 spec inactive, CHO Tl ctr inactive and KCNQ2 inh confirm inactive.
Cc1ccc(C2=NOC(=O)/C2=C\c2ccccc2)cc1 was read as KCNQ2 inh inactive and KCNQ2 enhance 0.59.
For CCN(CC)C1CCN(C(=O)CCn2nnnc2CN2CCOCC2)C1 (configuration not stated) the results were KCNQ2 inh inactive.
CC(/C=N/NC(=O)c1nnn(-c2nonc2N)c1C(C)C)=C\c1ccco1 was read as KCNQ2 inh inactive and KCNQ2 enhance 0.81.
O=[N+]([O-])c1cccc(S(=O)(=O)NCc2ccncc2)c1 was read as KCNQ2 inh inactive and KCNQ2 enhance 2.27.
Screening CC(C)(C)c1ccc(-c2nnc(SCCC#N)n2C2CCCC2)cc1 returned KCNQ2 inh -8.48*, KCNQ2 enhance -8.48, KCNQ2 block conf -28.0%*, KCNQ1 spec inactive, CHO Tl ctr inactive and KCNQ2 inh confirm inactive.
For Cc1nc(Sc2ccc(Br)cc2)c(C#N)c(C)c1[N+](=O)[O-] the results were KCNQ2 inh -7.65*, KCNQ2 enhance -7.65, KCNQ2 block conf -20.5%*, KCNQ1 spec inactive, CHO Tl ctr inactive and KCNQ2 inh confirm inactive.
Screening O=C(NCCc1ccc(Cl)cc1Cl)c1cncc(Br)c1 returned KCNQ2 inh inactive.
`OCC1(CCOc2ccccc2)CCN(Cc2ccncc2)CC1` gave KCNQ2 inh inactive.
Screening CC(C)(C)c1cccc(OCCCSc2ncccn2)c1 returned KCNQ2 inh -9.16*, KCNQ2 enhance -9.16, KCNQ2 block conf inactive, KCNQ1 spec inactive and CHO Tl ctr inactive.
Screening Cn1c(COc2cccc3ccccc23)nnc1SCC(=O)OC1CCCCC1 returned KCNQ2 inh inactive.
Screening O=C(NCCc1ccccc1)C(c1ccccc1F)N(C(=O)c1csnn1)C1CC1 (configuration not stated) returned KCNQ2 inh inactive and KCNQ2 enhance 0.31.
Screening Cc1ccc(CNC(=O)COc2ccc(S(=O)(=O)N3CCOCC3)cc2)cc1 returned KCNQ2 inh inactive and KCNQ2 enhance 0.31.
CCn1c(=O)c(C(=O)NCc2ccccc2Cl)c(O)c2ccccc21 was read as KCNQ2 inh -8.39*, KCNQ2 enhance -8.39, KCNQ2 block conf -35.5%*, KCNQ1 spec -37.0%*, CHO Tl ctr -23.0%* and KCNQ2 inh confirm inactive.
Screening Cc1cccc(C(=O)Nc2ccc(O)c3c(=O)cc(-c4ccccc4Cl)oc23)c1 returned KCNQ2 inh inactive.
Cc1c(C)c2c(OCC(=O)N[C@@H](CC(C)C)C(=O)O)cc3c(c2oc1=O)CCC(C)(C)O3 was read as KCNQ2 inh inactive and KCNQ2 enhance 1.3.
For O=c1oc(-c2ccccc2)nc2c1C1(CCCCC1)Cc1ccccc1-2 the results were KCNQ2 inh -8.67*, KCNQ2 enhance -8.67, KCNQ2 block conf inactive, KCNQ1 spec inactive and CHO Tl ctr inactive.
`CC1CCN(c2ccc(NC(=S)NC(=O)c3ccco3)cc2)CC1` gave KCNQ2 inh inactive and KCNQ2 enhance 3.9.
O=C(O)COc1ccccc1Cc1ccccc1 was read as KCNQ2 inh inactive.
Cc1cc(C)n(-c2nc3ccccc3c(=O)n2OCC(=O)N(C)C)n1 was read as KCNQ2 inh inactive and KCNQ2 enhance 0.04.
Screening O=C1C(C2=NC(c3ccccn3)C3C(=O)N(c4ccccc4)C(=O)C23)=C(O)c2ccccc21 (configuration not stated) returned KCNQ2 inh inactive.
`CC1(C)Cc2cccc(OCC(=O)OCC(=O)NCc3ccccc3)c2O1` gave KCNQ2 inh inactive and KCNQ2 enhance 0.23.
`CCc1ccc(NC(=O)Cn2nc(C)n3cccc3c2=O)cc1` gave KCNQ2 inh inactive and KCNQ2 enhance 0.21.
Screening CC(C)c1ccc(NC(=O)C2CCN(S(=O)(=O)c3ccc4c(c3)C(C)(C)C(=O)N4C)CC2)cc1 returned KCNQ2 inh inactive.

Screening data deposited in PubChem by Johns Hopkins Ion Channel Center.
